Bioassay records as filed in PubChem.
A selection: hits, their analogues and other compounds. The true share with any hit is near 2.3%.
M1 PAM – potentiates human M1 receptor response to acetylcholine; CHO-K1 hM1, Fluo-8 calcium fluorescence, ACh EC20; 0% = ACh EC20, 100% = maximal ACh; P11229; AID 588819; 360,000 compounds, 0.088% hits; activation, % at 3 µM; in the data active = activation above about 19%, passing the limit was not always enough
Target sequence (P11229 whole entry, looked up): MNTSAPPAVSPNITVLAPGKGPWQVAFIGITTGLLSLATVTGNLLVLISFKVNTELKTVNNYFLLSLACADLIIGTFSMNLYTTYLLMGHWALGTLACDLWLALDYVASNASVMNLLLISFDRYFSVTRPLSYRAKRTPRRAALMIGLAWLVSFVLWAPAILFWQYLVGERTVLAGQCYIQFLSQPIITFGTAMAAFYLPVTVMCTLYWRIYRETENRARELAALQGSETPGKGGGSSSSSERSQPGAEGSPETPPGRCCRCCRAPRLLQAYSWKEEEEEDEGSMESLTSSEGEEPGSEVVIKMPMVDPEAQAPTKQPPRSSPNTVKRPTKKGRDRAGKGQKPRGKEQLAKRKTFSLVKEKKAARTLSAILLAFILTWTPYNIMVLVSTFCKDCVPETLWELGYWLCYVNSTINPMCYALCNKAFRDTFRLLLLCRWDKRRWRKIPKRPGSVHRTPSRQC
CHRM1 agonist – agonists of human M1 muscarinic receptor; P11229; 360,000 compounds, 0.33% hits; activation, % at 3 µM; CHO-K1 hM1, Fluo-8 calcium fluorescence, agonist mode; 0% DMSO, 100% acetylcholine EC100;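 active = activation above the run's mean compound activation plus 3 SD, cut at about 16% in these data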;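 note: peak over basal fluorescence ratio within a 140 s kinetic read after compound addition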
CHRM1 antagonist – blocks human M1 muscarinic receptor. P11229. CHO-K1 hM1, Fluo-8 calcium fluorescence, ACh EC80 antagonist. inhibition, % at 3 µM. 360,000 compounds, 1.3% hits. AID 588852;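 active = percent inhibition above its own plate's cutoff, namely the mean of that plate's compound wells plus 3 SD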;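 note: peak over basal fluorescence ratio during 140 s after agonist addition; 0% = ACh EC80 plus DMSO and 100% = DMSO alone without agonist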
M1 PAM parental – nonselective activator or artifact in parental CHO-K1 calcium assay | ATP EC20, Fluo-8 calcium fluorescence; 0% at ATP EC20, 100% at ATP max | activation, % at 3 µM | 360,000 compounds, 0.02% hits | AID 602247;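 active = activation above the run cutoff, the mean activation of all test compounds plus 3 SD, cut at about 40% in these data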;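 note: peak over basal fluorescence ratio in a 140 s read after ATP addition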
CHO-K1 Ca ag – counter-screen for M1 agonists: effect in parental CHO-K1 cells | Fluo-8 calcium fluorescence; scaled to maximal ATP response, vehicle zero | AID 602248 | activation, % at 3 µM | 360,000 compounds, 0.48% hits; in the data active = activation above about 15%;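 note: untransfected CHO-K1 host cells lacking M1 receptor as counterscreen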
CHO-K1 Ca antag – nonselective inhibitor or artifact in parental CHO-K1 cells | AID 602250 | 360,000 compounds, 0.6% hits | ATP-induced calcium, Fluo-8 fluorescence | inhibition, % at 3 µM;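 active = inhibition above a per-plate cutoff, the plate's mean sample inhibition plus 3 SD, cut at about 24% in these data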;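 note: 0% = DMSO plus EC80 ATP and 100% = DMSO alone without ATP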
* = called active by the depositor; nt = no result given.

SMILES | M1 PAM | CHRM1 agonist | CHRM1 antagonist | M1 PAM parental | CHO-K1 Ca ag | CHO-K1 Ca antag
COc1ccc(Cl)c(NC(=O)C/C(C)=N/NC(=O)CCc2ccccc2)c1 | 4.6 | -4.8 | -1.3 | -8.2 | -0.2 | -11.1
COc1ccc(C2CC(=O)c3cnc(NC(=O)c4ccccc4)nc3C2)c(OC)c1 (stereo not drawn) | 4.2 | -0.9 | 0.7 | -3.5 | -0.4 | 23.7*
CCCC(O)(c1ccc(Cl)cc1)C(CN1CCOCC1)c1ccc(Cl)cc1 (stereo not drawn) | -4.3 | -7.1 | 5.9 | 6.5 | -0.5 | -14.4
CCOC(CCNC(=O)c1cc(-c2cccs2)nc2ccccc12)OCC | -1.4 | -3.4 | 14.4 | 14.2 | 8.1 | 2.3
CCN1CCN(c2ncnc3c2c(-c2ccccc2)cn3-c2ccc(F)cc2)CC1 | 4.7 | -4.7 | -5.9 | 3.4 | 0.0 | -11.9
COCCOC(=O)c1[nH]c2c(c1C)C(=O)CC(c1ccc(OC)c(OC)c1)C2 (stereo not drawn) | -4.6 | 2.8 | 14.7 | -0.5 | 1.5 | 21.6
CC1(C)CC(=O)C(C=NCCN2CCN(CCCCS(=O)(=O)O)CC2)=C(O)C1 | 2.3 | -3.4 | 4.0 | -7.7 | -0.2 | 24.8*
Cc1cc(O)c(C(=O)/C=C/c2ccccc2Br)c(=O)o1 | 8.2 | 0.1 | -5.2 | 8.2 | 18.3* | 5.7
CC(=O)O/N=C1\C(=O)N(Cc2ccc(C)cc2)c2ccccc21 | 10.3 | 24.2* | -6.2 | 16.5 | 1.0 | 5.0
Cc1ccc(C(=O)Oc2ccccc2N2CCOCC2)cc1 | 0.7 | -1.9 | -3.5 | 7.6 | 19.7* | -4.2
COCCN1CC(C(=O)NCc2ncccc2C)CCC1=O (stereo not drawn) | 6.5 | -2.3 | -4.5 | -1.2 | 0.6 | -1.9
CCOC(=O)C1CCCN(C(=O)Cn2nc(C)n3c(cc4c(OC)cccc43)c2=O)C1 (stereo not drawn) | -2.8 | 21.0* | 3.9 | 10.2 | -0.5 | -8.8
CC(C)(C)OC(=O)NCc1ccc(NC(=O)c2nc[nH]c2C(=O)NCCNC(=O)c2[nH]cnc2C(=O)Nc2ccc(CNC(=O)OC(C)(C)C)cc2)cc1 | -4.6 | -2.6 | 9.7 | 11.2 | 1.9 | -6.6
COC(=O)c1ccc(N)nc1 | -1.0 | 21.5* | -2.4 | -10.5 | 0.1 | 1.5
CCc1ccc(CCC(=O)Nc2sc3c(c2C#N)CCCC3)o1 | -3.0 | -6.4 | 1.5 | 15.1 | 0.4 | -6.0
CC1ON=C(c2ccccn2)N(Cc2ccc3c(c2)OCO3)C1=O (stereo not drawn) | -1.1 | -4.2 | 2.5 | 9.4 | 0.2 | 0.3
C[C@H](NS(=O)(=O)c1ccccc1F)C(=O)OCC(=O)Nc1ccc2c(c1)OCCO2 | -1.5 | -2.4 | -3.1 | 21.9 | 0.3 | -21.7
COc1ccc(CN2C(=O)C(CC(=O)NC3CCCC3)CC(C(=O)N3CCOCC3)=C2C)cc1 (stereo not drawn) | -2.0 | -5.8 | 10.2 | -5.2 | -0.2 | 23.8*
CCC1(c2ccccc2)NC(=O)N(CC(=O)Nc2ccccc2N2CCCCC2)C1=O (stereo not drawn) | 0.1 | 36.9* | 7.6 | 7.7 | 38.1* | 12.4
Cc1c(O)ccc2c(-c3ccccc3)cc(=O)oc12 | -11.2 | 1.1 | 7.6 | 10.2 | 9.5 | 17.1
NS(=O)(=O)c1ccc(N2CCN(C(=O)C3COc4ccccc4O3)CC2)nc1 (stereo not drawn) | 5.8 | 2.4 | -9.1 | -26.8 | 0.2 | 13.2
CC1(c2ccc(OC(F)F)cc2)NC(=O)N(CC(=O)Nc2cccnc2Cl)C1=O (stereo not drawn) | -8.4 | 43.9* | 18.6 | -16.4 | 33.0* | -1.5
Cc1ccc2c(c1)C1CN(C)CCC1N2C(=O)c1cccc(S(=O)(=O)N2CC(C)CC(C)C2)c1 (stereo not drawn) | -23.8 | -7.9 | 37.4* | 20.0 | 0.9 | -21.6
Cc1ccc(C2(C)NC(=O)N(CC(=O)Nc3cccnc3Cl)C2=O)cc1 (stereo not drawn) | 9.1 | 1.6 | 0.0 | 16.9 | 2.2 | -10.8
Cc1nc(=O)c(-c2ccccc2)c(C)n1-c1cccc(/C=C/C(=O)O)c1 | 7.5 | -5.1 | -11.9 | -5.2 | -0.2 | 6.6
SMILES | M1 PAM | CHRM1 agonist | CHRM1 antagonist | M1 PAM parental | CHO-K1 Ca ag | CHO-K1 Ca antag
O=C(c1ccc2c(c1)CCC2)N1CCN(Cc2ccccc2)CC1 | -4.5 | -4.7 | 6.4 | -6.0 | 0.2 | 1.4
O=C(CN1C(=O)NC2(CCCc3ccccc32)C1=O)Nc1cc(F)ccc1F (stereo not drawn) | 16.6 | 5.2 | 1.5 | -6.7 | 0.8 | 4.6
O=C(Nc1ccccc1)c1cccc(S(=O)(=O)Oc2ccc([N+](=O)[O-])cc2)c1 | -4.5 | -5.7 | -2.6 | 5.4 | 3.0 | 3.0
COc1ccc([C@@H]2C[C@H]3[C@@H](CN2S(=O)(=O)c2ccccc2)C(=O)C[C@@H](c2cccc(Cl)c2)N3S(=O)(=O)c2ccc(C)cc2)cc1 | -2.3 | -1.9 | 20.9 | 8.5 | 1.7 | 23.9*
COc1cc(CN(C)CC2CCCN(CCc3ccccc3F)C2)cc(Cl)c1OC (stereo not drawn) | -26.8 | -9.8 | 73.5* | 5.8 | -0.1 | -4.4
CCOCCc1nnc(NC(=O)C2CC(=O)N(c3ccc(OCC)cc3)C2)s1 (stereo not drawn) | 6.1 | -3.7 | -3.9 | 5.7 | 0.1 | -11.8
CCC(c1nnnn1Cc1ccc(OC)cc1)N1CCN(c2ccc(OC)cc2)CC1 (stereo not drawn) | 5.9 | -1.8 | -4.3 | -14.7 | 0.3 | 25.4*
CCN(CC)c1ccc(CN2CCCCCC2)cc1 | -13.3 | -6.1 | 19.3 | -6.1 | 0.0 | 14.7
CCc1ccc(Nc2cc(=O)n(C3CCCCC3)c(=O)[nH]2)cc1 | -3.2 | 19.7* | 11.8 | 3.5 | 19.0* | 3.4
CCOC(=O)N1CCN(c2ccnc3cc(Cl)ccc23)CC1 | -38.1 | -12.3 | 90.8* | -4.0 | 4.0 | -12.0
CCn1c(=O)n(CC(=O)Nc2ccc(F)cc2)c(=O)c2ccccc21 | 0.8 | -4.9 | -3.5 | -13.3 | -0.2 | 29.1*
CCOC(=O)N1CCN(Cc2nc3cc(NC(=O)c4cccs4)ccc3n2C)CC1 | -15.9 | -6.4 | 25.8* | -1.5 | 1.1 | -1.0
CCCNC(=O)[C@@H]1CCCN1C(=O)C1CCN(S(=O)(=O)c2ccc(C)cc2)CC1 | 7.8 | -1.3 | -4.8 | -0.1 | 0.3 | -2.1
COC(=O)Cc1ccc(OC2(C)CCN(Cc3ccc(-c4ccccn4)cc3)C2)cc1 (stereo not drawn) | -30.3 | -7.7 | 59.0* | 2.0 | 0.8 | 4.7
CN1CCN(C(=O)CN(c2cccc(Cl)c2)S(=O)(=O)c2ccccc2)CC1 | -9.1 | -4.9 | 28.1* | 14.1 | 0.1 | -7.1
NC(=O)c1ccsc1NC(=O)COC(=O)c1ccccn1 | 10.3 | -0.4 | -11.4 | 4.8 | 1.2 | -5.0
Cc1cc(OCCCCN2C(=O)NC(C)(C)C2=O)ccc1[N+](=O)[O-] | -10.4 | -1.6 | 7.6 | -4.3 | 17.0* | -4.6
CC(C)C(=O)Nc1ccc2c(c1)nc(CCN1CCN(c3ccccc3)CC1)n2C | -19.4 | -8.3 | 44.5* | -15.9 | 0.3 | 10.6
CC(C)CNS(=O)(=O)c1ccc(CCC(=O)N2CCC(C(N)=O)CC2)cc1 | 7.8 | -1.5 | -2.4 | 15.6 | -0.6 | -11.0
